# Measured values taken from publication PMC4336329 (PLoS ONE, 2015).
# About 14,000 (4.5%) of roughly 310,000 compounds showed an effect of 50% or more. The effect is printed as a negative number. What follows is part of a selection rich in strong results, with near analogues and random picks from the rest.
# Molecular target: human ether-à-go-go-related gene (hERG) potassium channel (human, UniProt Q12809)
# Test: primary screen, population patch clamp on CHO cells stably expressing hERG; higher = less effect of the substance
# 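Further: peak tail current of the secondary pulse compared with the same well before compound.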
# Chain of human ether-à-go-go-related gene (hERG) potassium channel (Q12809 whole entry, looked up): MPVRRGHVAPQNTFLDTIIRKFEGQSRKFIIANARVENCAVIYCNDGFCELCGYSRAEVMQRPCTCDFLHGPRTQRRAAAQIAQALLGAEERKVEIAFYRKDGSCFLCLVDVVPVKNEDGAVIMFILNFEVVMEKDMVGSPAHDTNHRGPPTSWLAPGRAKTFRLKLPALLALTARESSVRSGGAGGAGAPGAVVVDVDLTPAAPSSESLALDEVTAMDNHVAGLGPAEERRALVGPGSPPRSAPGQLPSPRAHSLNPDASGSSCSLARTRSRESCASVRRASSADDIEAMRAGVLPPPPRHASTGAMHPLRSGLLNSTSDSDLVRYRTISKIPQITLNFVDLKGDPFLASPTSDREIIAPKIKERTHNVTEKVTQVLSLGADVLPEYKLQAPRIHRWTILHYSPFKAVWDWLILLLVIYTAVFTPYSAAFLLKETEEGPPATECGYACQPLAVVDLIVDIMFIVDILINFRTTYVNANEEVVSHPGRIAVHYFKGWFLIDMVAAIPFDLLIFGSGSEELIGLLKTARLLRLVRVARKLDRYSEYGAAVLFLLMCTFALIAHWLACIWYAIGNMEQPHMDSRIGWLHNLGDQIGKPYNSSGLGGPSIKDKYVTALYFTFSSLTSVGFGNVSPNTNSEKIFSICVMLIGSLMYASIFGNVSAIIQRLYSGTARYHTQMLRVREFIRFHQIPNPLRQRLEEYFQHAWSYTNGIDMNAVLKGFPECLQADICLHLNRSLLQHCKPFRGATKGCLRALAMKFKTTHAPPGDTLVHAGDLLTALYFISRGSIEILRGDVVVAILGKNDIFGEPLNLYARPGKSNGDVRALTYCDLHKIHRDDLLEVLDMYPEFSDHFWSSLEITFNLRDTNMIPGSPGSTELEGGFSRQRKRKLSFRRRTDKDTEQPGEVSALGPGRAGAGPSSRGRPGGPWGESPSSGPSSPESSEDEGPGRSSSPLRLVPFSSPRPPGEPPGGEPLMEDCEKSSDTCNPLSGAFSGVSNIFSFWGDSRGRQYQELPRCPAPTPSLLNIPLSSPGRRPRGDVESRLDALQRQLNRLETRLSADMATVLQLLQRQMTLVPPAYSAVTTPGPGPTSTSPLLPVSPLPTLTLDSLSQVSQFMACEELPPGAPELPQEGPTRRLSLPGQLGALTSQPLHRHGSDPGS
row,Compound,"hERG current change (%, negative = inhibition) at 10uM"
1,CCc1cc(CNC(=O)c2ccc(OC3CCN(CCc4ccccc4)CC3)cc2)on1,-75.5%
2,C=C(C)CC1(NC(C)c2ccccc2)CCCCC1 (stereo not drawn),4%
3,CCN1CCN(c2ccc(N3CCN(S(=O)(=O)c4cc([N+](=O)[O-])ccc4C)CC3)nn2)CC1,-54.4%
4,COc1ccc(Nc2nc(N)nc(CSC(=S)N3CCC(C)CC3)n2)cc1,-5.86%
5,O=C(N/C(=C/c1cccs1)C(=O)N1CCCCCC1)c1ccccc1,-21%
6,CCC(=O)c1ccc(OCC(=O)Nc2cc(S(=O)(=O)N3CCCCC3)ccc2N2CCN(CC)CC2)cc1,-84.3%
7,CCOc1ccccc1N(CC(=O)Nc1ccc(OC)cc1OC)S(=O)(=O)c1ccccc1,14.6%
8,COc1ccc(-c2c(C#N)c(C)nc3c2C(=O)c2ccccc2-3)cc1,-3.8%
9,CCN(CC)CCCC(C)NC(=O)c1ccc(C(F)(F)F)cc1.Cl (stereo not drawn),-7.01%
10,Cc1nc2ccccc2c2oc(C(=O)NCCCN3CCCC(C)C3)cc12 (stereo not drawn),-19%
11,O=C(N1CCOCC1)N1CCN(S(=O)(=O)N2CCOCC2)CC1,11.3%
12,CCN1CCN(C2=NC(=O)/C(=C/c3ccc(C)o3)S2)CC1,-20.9%
13,Oc1ccc(CNCC2COc3ccccc3O2)cc1 (stereo not drawn),4.89%
14,CCOc1ccc(NC(=O)CN2C(=O)NC(C)(c3ccc(OC(F)F)cc3)C2=O)cc1 (stereo not drawn),-16.1%
15,COc1ccc(Cc2nnc(NS(C)(=O)=O)s2)cc1,3.9%
16,CC(Nc1nc(N2CCCCC2)nc2ccccc12)c1ccccc1 (stereo not drawn),-63.6%
17,O=C(NCCNc1ccc([N+](=O)[O-])cc1)c1ccccc1Br,-43.3%
18,COc1cc(NC(=O)c2ccc(C)cc2C)ccc1NC(=O)c1cc2ccccc2o1,6.61%
19,CC(C)C1Oc2ccccc2N(CC(=O)N(Cc2ccccn2)C2CC2)C1=O (stereo not drawn),-13.6%
20,O=C(O)C(=O)O.c1ccc(OCCOCCN2CCN(C(c3ccccc3)c3ccccc3)CC2)cc1,-72.7%
21,Cc1ccc2c(c1)C1CN(C)CCC1N2C(=O)COc1ccc(N(C)S(=O)(=O)c2cccs2)cc1 (stereo not drawn),-52.9%

row,Compound,"hERG current change (%, negative = inhibition) at 10uM"
1,CN(C)c1ccc(CNn2cnnc2SCC(=O)NC(C)(C)C)cc1,23.4%
2,Cc1cc(N2CCN(S(=O)(=O)c3ccccc3)CC2)nc2c(C)cccc12,23.1%
3,CCOC(=O)C1(CCOc2ccccc2)CCN(Cc2ccc(F)c(OC)c2)CC1,-35.3%
4,CS(=O)(=O)N(CC(=O)N1CCN(Cc2ccc3c(c2)OCO3)CC1)c1ccc2c(c1)OCO2,-58.9%
5,Cc1ccc(C(C(=O)NC2CCCCC2)N(C(=O)CCCC(=O)Nc2ccccn2)c2ccc3c(c2)OCCO3)cc1 (stereo not drawn),-3.99%
6,COc1ccc(CC(=O)Nc2ccc(-c3ccc4nnc(C)n4n3)cc2)cc1OC,2.72%
7,CCn1c(SCC(=O)Nc2nc(-c3ccccc3)cs2)nnc1-c1ccccc1O,-20.8%
8,CCOC(=O)c1sc(NC(=O)c2ccc(C)o2)nc1C,-5.35%
9,N#C/C(=C/c1cc(Br)cs1)C(=O)NCC1CCCO1 (stereo not drawn),-14.8%
10,COc1ccc(OC)c(S(=O)(=O)NC(N)=NCCc2ccccc2OC)c1,9.89%
11,Cc1ccc2c(c1)C1CN(C)CCC1N2C(=O)COc1ccccc1F (stereo not drawn),-4.18%
12,CCN(CC)S(=O)(=O)c1ccc(C)c(NC(=O)CNCCN(C(C)C)C(C)C)c1.O=C(O)C(=O)O,-75.5%
13,Cc1cc(C(=O)C(C)OC(=O)C2=NNC(=O)CC2)c(C)n1-c1ccc(OC(F)F)cc1 (stereo not drawn),-73.3%
14,O=C(Cn1ccc([N+](=O)[O-])n1)Nc1nc2ccccc2s1,-45.8%
15,COc1ccc(CCn2c(C(C)C)nc3oc4ccccc4c(=O)c3c2=O)cc1,-75.3%
16,Cc1ccc(S(=O)(=O)CC(=O)N(CCCN(C)C)c2nc3ccc(C)cc3s2)cc1.Cl,-43.9%
17,COc1ccc(C[C@H]2CN3C(=NC[C@@H]3Cc3ccccc3)N2CCNC(=O)CCC2CCCCC2)cc1,-73.7%
18,Cc1ccc(S(=O)(=O)N(CC(=O)NCc2ccncc2)Cc2ccc(F)cc2)cc1,-79.2%
19,COc1ccc(CC(=O)NC2CC(C)(C)NC(C)(C)C2)cc1OC.Cl,16.9%
20,O=C(Nc1ncccc1Cl)C(Sc1ccccc1)c1ccccc1 (stereo not drawn),8.58%
21,COC(=O)C1=C(N)Oc2cc(C)n(Cc3ccco3)c(=O)c2C1c1cccc(Cl)c1 (stereo not drawn),-5.24%

row,Compound,"hERG current change (%, negative = inhibition) at 10uM"
1,OCCCNCc1cccc2ccccc12,-15.8%
2,CCNCCNc1ccc(Cl)cc1[N+](=O)[O-].Cl,-20.3%
3,COC(=O)CCC(=O)OC1(C)C(=O)C=C2C=C(C3CC3)N(C(CO)CO)C=C2C1=O (stereo not drawn),5.72%
4,CC[N+](CC)(CC#Cc1ccccc1)CC#Cc1ccccc1.[Br-],-69.8%
5,Cc1cc(=O)oc2ccc(OCc3ccccc3)cc12,5.11%
6,COC(=O)c1c(NC(=S)Nc2ccc(F)cc2[N+](=O)[O-])sc2c1CCCCC2,4.46%
7,Cc1cccc(NC(=O)CSCC(=O)N(C)CC(=O)Nc2cccc(F)c2)c1,-3.01%
8,CSc1ccc(CN2CCN(C(C)C)C(CCO)C2)cc1 (stereo not drawn),-24%
9,CCOc1ccc(S(=O)(=O)Nc2ccc3c(c2)OCO3)cc1,-14.9%
10,O=C(O)CCC(=O)N1CCOc2ccc(Cl)cc21,2.92%
11,CCOC(=O)CC(N)c1cccc([N+](=O)[O-])c1.Cl (stereo not drawn),2.9%
12,COc1ccc(-c2noc(CCC(=O)NCCN(C)Cc3ccccc3)n2)cc1,-30.5%
13,CCOC(=O)C1=C(C)Nc2ccccc2N/C1=N\S(=O)(=O)c1cccc(Cl)c1,0.773%
14,COc1ccc(-n2c(CN3CCN(c4ccc(F)cc4)CC3)nc3ccc([N+](=O)[O-])cc3c2=O)c(OC)c1,-44.6%
15,Cc1ccccc1-n1nnnc1SCC(=O)NCC1(N2CCOCC2)CCCCC1,-24.9%
16,CCOC(=O)C1CCCN(C/C=C/c2ccccc2)C1 (stereo not drawn),-24.5%
17,Cc1oc(-c2ccccc2)nc1C(=O)O,17%
18,Cc1cc(CN2CCCC(C(=O)Nc3cccc(-n4cccn4)c3)C2)cc(C)c1O (stereo not drawn),-42%
19,Cc1ccc(NC(=O)COC(=O)CCc2ccccc2)c(Cl)c1,27.1%
20,CCN(CC)S(=O)(=O)c1ccc(OC)c(NC(=O)CSc2ccccc2)c1,-72.9%
21,Cc1ccc(CC(=O)N(C)CC(=O)N(CC(C)C)c2c(N)n(CC(C)C)c(=O)[nH]c2=O)cc1C,-2.54%

row,Compound,"hERG current change (%, negative = inhibition) at 10uM"
1,Cn1c(=O)c(=O)n(C)c2cc(S(=O)(=O)N3CCC(Cc4ccccc4)CC3)ccc21,-10.9%
2,O=C(COc1ccccc1Cl)Nc1cccc(S(=O)(=O)NC2=NCCCCC2)c1,-5.14%
3,CCOc1ccc(C(=O)OC2CCCN(C)C2)cc1.Cl (stereo not drawn),-18.1%
4,O=C(NNC(=S)NC(=O)c1ccccc1)c1ccc(O)cc1,24.7%
5,CCOC(=O)C1CCCN(CC(O)COc2ccc(OC)cc2C(C)(C)C)C1 (stereo not drawn),-61.4%
6,O=C(Nc1cccc(-c2cccc(Cl)c2)c1)C1CCN(Cc2ccccn2)CC1,-77.8%
7,COc1ccc(Cl)cc1C(=O)Nc1ccc(CN2CCCCC2)cc1,-52%
8,CCOc1ccccc1CNC(=O)c1ccc(Sc2ccc(Cl)cc2)c(NC(C)=O)c1,-19.4%
9,CCOC(=O)c1sc(=NC(=O)c2cccc(C)c2)n(C)c1C,8.38%
10,COc1ccc(-c2noc(CCC(=O)NCCc3ccccc3)n2)cc1,20.9%
11,CN(C)Cc1c(C(=O)N/N=C/CCc2ccccc2)nnn1-c1nonc1N,-31.1%
12,Cc1cccc2sc(N(CCCN(C)C)C(=O)c3ccc(S(=O)(=O)N4CCc5ccccc5C4)cc3)nc12.Cl,13.9%
13,O=C(O)CNC(=O)/C(=C/c1cccc([N+](=O)[O-])c1)NC(=O)c1ccco1,-1.47%
14,CCN(Cc1ccncc1)Cc1cn[nH]c1-c1ccc(OC)cc1F,-3.13%
15,Clc1ccc2[nH]c3c(NCCCN4CCOCC4)ncnc3c2c1,-69.9%
16,Cl.c1ccc2c(CN3CCCCCC3)c[nH]c2c1,-18.1%
17,Cc1ccc(/C=C2\SC(N3CCCCC3)=NC2=O)cc1,0.193%
18,CCN(CC(=O)NCCc1ccc(S(N)(=O)=O)cc1)Cc1nc2ccccc2c(=O)[nH]1,17.9%
19,Cc1ccc(NS(=O)(=O)c2ccc(CCC(=O)NCCCOC(C)C)cc2)cc1,4.27%
20,O=C(Cc1ccc(-c2ccccc2)cc1)NCCN1CCOCC1,0.566%
21,O=c1c2ccccc2nc(-c2ccccc2)n1Cc1ccc(Cl)cc1,-15.7%
